Experiment [1] deals with Protein kinase C eta type (Homo sapiens) (UniProt P24723). The note with it: at 1 µM.
Experiment [2] shares this target. The note with it: at 10 µM.
Experiment [3] deals with Protein kinase C theta type (Homo sapiens) (UniProt Q04759). The note with it: at 1 µM.
The target is the same in experiment [4]. The note with it: at 10 µM.
The target of experiment [5] is T1, Serine/threonine-protein kinase D1 (Homo sapiens) (UniProt Q15139).
T1 sequence (whole entry): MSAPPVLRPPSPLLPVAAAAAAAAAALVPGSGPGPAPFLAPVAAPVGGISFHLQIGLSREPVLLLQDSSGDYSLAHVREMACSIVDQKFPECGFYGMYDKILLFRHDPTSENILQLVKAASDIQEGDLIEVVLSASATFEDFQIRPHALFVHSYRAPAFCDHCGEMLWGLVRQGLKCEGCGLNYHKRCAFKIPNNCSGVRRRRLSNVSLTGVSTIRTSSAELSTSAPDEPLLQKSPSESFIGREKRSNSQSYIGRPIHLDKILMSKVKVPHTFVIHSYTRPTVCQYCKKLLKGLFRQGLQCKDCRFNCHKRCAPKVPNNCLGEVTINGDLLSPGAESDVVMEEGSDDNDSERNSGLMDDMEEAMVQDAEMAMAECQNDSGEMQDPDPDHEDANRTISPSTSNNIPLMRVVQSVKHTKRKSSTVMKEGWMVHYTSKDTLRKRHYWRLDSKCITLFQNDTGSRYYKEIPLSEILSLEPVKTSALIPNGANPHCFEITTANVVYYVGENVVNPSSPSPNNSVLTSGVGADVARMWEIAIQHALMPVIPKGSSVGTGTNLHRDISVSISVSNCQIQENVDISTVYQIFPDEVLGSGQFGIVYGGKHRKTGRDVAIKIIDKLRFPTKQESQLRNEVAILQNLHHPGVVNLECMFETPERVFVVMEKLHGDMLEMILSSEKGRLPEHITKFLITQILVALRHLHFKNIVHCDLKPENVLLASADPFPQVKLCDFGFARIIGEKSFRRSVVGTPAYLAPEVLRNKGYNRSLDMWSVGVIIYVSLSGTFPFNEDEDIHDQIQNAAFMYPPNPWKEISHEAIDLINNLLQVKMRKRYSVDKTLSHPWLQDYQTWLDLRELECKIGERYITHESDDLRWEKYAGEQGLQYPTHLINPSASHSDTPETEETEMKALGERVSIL
The note with it: at 1 µM.

The target in experiment [6] is T1, Serine/threonine-protein kinase D1 (Homo sapiens). The note with it: at 10 µM.
For experiment [7], the target named is T2, Protein kinase C iota type (Homo sapiens) (UniProt P41743).
T2 sequence (whole entry): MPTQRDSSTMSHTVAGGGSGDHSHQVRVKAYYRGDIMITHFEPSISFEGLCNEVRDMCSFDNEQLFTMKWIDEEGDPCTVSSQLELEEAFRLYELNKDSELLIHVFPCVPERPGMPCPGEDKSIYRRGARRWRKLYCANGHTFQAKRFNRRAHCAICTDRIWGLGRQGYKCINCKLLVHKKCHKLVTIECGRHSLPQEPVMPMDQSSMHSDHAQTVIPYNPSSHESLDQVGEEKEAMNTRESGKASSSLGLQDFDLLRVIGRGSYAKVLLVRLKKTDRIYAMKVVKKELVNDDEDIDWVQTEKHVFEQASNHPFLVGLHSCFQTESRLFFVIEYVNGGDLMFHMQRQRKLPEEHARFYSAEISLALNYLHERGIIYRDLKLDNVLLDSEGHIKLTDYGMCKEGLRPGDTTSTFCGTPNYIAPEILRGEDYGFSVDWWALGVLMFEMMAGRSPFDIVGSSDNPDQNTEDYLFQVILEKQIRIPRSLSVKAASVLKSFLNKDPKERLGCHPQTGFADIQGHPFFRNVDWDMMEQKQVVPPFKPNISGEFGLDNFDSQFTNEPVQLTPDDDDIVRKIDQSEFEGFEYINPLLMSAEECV
The note with it: at 1 µM.

Experiment [8] deals with T2, Protein kinase C iota type (Homo sapiens). The note with it: at 10 µM.
Experiment [9] concerns the target T3, Serine/threonine-protein kinase D2 (Homo sapiens) (UniProt Q9BZL6).
T3 sequence (whole entry): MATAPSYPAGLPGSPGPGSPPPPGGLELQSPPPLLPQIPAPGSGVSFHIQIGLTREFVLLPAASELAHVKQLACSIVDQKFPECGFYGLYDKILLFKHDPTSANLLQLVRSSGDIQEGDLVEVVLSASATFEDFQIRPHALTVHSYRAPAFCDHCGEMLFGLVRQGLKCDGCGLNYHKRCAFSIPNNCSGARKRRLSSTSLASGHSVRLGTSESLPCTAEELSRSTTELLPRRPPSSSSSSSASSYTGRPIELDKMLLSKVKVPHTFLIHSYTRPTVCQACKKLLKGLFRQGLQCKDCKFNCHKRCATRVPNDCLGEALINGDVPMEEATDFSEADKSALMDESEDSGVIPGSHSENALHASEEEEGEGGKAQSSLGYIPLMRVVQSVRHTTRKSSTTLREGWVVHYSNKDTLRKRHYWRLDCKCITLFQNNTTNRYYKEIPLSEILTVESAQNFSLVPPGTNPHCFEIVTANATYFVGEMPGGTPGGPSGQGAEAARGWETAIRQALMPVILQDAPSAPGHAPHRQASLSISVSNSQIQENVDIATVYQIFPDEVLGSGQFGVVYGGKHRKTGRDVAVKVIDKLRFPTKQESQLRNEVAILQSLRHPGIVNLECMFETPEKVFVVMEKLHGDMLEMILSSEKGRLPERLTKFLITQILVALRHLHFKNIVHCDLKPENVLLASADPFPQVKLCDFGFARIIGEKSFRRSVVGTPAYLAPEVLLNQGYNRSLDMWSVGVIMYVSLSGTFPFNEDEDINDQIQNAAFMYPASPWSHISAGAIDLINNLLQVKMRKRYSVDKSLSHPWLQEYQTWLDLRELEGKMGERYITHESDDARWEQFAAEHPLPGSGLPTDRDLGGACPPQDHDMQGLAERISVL
The note with it: at 1 µM.

Experiment [10] has as its target T3, Serine/threonine-protein kinase D2 (Homo sapiens). The note with it: at 10 µM.

Protein kinase C theta type (Homo sapiens), sequence (Q04759 whole entry, looked up): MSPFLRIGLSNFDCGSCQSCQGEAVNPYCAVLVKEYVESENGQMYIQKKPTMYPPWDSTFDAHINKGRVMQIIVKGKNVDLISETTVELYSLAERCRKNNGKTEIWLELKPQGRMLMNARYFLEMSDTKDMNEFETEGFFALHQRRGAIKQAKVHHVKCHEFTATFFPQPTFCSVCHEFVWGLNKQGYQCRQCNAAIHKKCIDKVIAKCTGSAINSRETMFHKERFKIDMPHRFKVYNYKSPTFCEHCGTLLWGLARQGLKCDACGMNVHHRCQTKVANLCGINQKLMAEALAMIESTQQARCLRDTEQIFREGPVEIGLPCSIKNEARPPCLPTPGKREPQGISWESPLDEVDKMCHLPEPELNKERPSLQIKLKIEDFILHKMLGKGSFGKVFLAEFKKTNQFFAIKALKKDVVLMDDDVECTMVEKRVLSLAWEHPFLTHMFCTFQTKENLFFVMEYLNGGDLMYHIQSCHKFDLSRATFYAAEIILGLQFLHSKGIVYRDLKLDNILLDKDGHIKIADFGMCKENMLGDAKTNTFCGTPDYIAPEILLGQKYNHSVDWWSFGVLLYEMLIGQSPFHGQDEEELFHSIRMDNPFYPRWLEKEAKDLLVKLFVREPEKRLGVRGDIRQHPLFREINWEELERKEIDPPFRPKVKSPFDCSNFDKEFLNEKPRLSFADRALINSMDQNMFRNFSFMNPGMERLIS
Protein kinase C eta type (Homo sapiens), sequence (P24723 whole entry): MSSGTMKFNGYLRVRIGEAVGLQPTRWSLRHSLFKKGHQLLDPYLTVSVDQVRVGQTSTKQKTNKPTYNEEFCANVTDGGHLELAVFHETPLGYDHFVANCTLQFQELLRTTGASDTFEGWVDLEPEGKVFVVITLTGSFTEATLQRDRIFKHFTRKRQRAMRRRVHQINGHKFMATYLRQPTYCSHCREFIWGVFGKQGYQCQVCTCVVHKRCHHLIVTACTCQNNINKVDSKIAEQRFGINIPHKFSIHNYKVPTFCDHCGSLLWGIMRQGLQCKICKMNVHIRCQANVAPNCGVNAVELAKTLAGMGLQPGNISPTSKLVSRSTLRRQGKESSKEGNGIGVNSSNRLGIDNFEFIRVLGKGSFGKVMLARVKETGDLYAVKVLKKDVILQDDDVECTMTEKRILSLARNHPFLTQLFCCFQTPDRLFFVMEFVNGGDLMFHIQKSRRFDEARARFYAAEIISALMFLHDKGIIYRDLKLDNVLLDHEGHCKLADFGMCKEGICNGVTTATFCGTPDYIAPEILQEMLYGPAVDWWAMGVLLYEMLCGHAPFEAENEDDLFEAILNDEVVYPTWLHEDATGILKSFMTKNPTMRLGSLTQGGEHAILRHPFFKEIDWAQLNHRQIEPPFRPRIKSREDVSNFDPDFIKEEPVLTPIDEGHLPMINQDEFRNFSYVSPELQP

Turning to `COc1cc2ncnc(Nc3cccc(Cl)c3)c2cc1OC`, the residual activity came out at 110% in experiment [1]; 108% in experiment [2]; 105% in experiment [3]; 101% in [4]; 110% in experiment [5]; 73% in [6].

In the case of `O=C1NC(=O)C(c2c[nH]c3ccccc23)=C1c1c[nH]c2ccccc12`, the residual activity in experiment [1] was 68%; in [2], 17%; in experiment [3], 5%; in experiment [4], 2%; in experiment [7], 116% (inactive); in [8], 79%. In addition, the residual activity in [6] stood at 71%.

Regarding `O=C1C(Cl)=C(N2C(=O)CCC2=O)C(=O)c2ccccc21`, the residual activity in experiment [1] is 68%; in experiment [2] it was 24%; in [3] it was 92%; in experiment [4], 85%; in experiment [7] it was 118% (inactive); in experiment [8] it was 55%. For the same compound, the residual activity in experiment [5] worked out at 72%; in experiment [6] it was 76%; in experiment [9], 99%; in experiment [10], 100%.

On to `CCCCc1c(-c2ccc(O)cc2)[nH]c2nccnc12`, for which the residual activity in experiment [1] is 96%; in experiment [2], 77%; in [8], 83%; in experiment [5], 83%; in experiment [6] it was 59%.

Regarding `Nc1ncnc2c1c(-c1ccc(Oc3ccccc3)cc1)cn2C1CCCC1`, the residual activity in experiment [1] was 95%; in experiment [2], 67%; in [3], 94%; in experiment [4], 109%; in experiment [7], 87% (inactive); in experiment [8] it was 76%. Further, the figures for the residual activity in experiment [9] and in [10] were 93% and 95%, respectively.

As for `CCCC(=O)Oc1ccc2[nH]c(C(=O)c3cc4ccccc4[nH]3)cc2c1`, the residual activity in experiment [1] is 102%; in experiment [2], 81%; in [3] it was 92%; in [4], 75%; in [7] it was 99% (inactive); in experiment [5], 101%. Besides, the residual activity worked out at 103% in [6] and 99% in experiment [9].

Regarding `O=C(O)/C=C/c1cc(Br)c(Br)c(Br)c1Br`, the residual activity in experiment [1] is 100%; in [2], 79%; in [3], 100%; in [4], 90%; in experiment [7], 96% (inactive); in experiment [8], 100%. Moreover, the residual activity in experiment [5] turned out to be 109%; in experiment [6], 64%; in [9], 102%; in experiment [10], 97%.

In the case of `CC(C)[C@H](CO)Nc1nc(Nc2cc(N)cc(Cl)c2)c2ncn(C(C)C)c2n1`, the residual activity in [1] turned out to be 97%; in experiment [2], 99%; in experiment [3], 77%; in experiment [4] it was 23%; in [8] it was 89%; in experiment [5] it was 99%. Further, the results for the residual activity in experiment [6], in [9] and in experiment [10] were 81%, 96% and 99%, respectively.

`Nc1ncnc2[nH]nc(Nc3ccc(F)cc3)c12`: the residual activity in experiment [1] was 110%; in [2], 104%; in experiment [3] it was 107%; in [4] it was 92%; in experiment [7] it was 113% (inactive); in experiment [8], 109%. Further, the residual activity in experiment [5] was found to be 81%; in [6], 64%; in [9], 106%.

On to `O=c1cc(N2CCOCC2)oc2c1ccc1ccccc12`, for which the residual activity in experiment [1] was 94%; in [2], 79%; in experiment [3], 94%; in experiment [4], 105%; in experiment [7], 85% (inactive); in experiment [8] it was 97%. The residual activity in experiment [5] worked out at 77%; in experiment [6] it was 79%; in experiment [9] it was 100%; in [10], 94%.

With `O=S(=O)(NCCNC/C=C/c1ccc(Br)cc1)c1cccc2cnccc12`, the residual activity in [1] was determined as 66%; in [2], 15%; in [3] it was 61%; in [4], 17%; in [6], 20%.

For `Nc1n[nH]c2nc3ccccc3nc12`, the residual activity in [1] amounted to 89%; in experiment [2], 68%; in experiment [4], 85%; in experiment [5], 83%; in [6], 69%; in experiment [10], 87%.

Turning to `O=C1Nc2ccc(Cl)cc2/C1=C/c1cc(Cl)c(O)c(Cl)c1`, the residual activity in experiment [1] is 95%; in [2], 79%; in experiment [3] it was 99%; in experiment [4], 76%; in experiment [7] it was 85% (inactive); in [8], 83%. The residual activity in experiment [9] was 98%; in experiment [10] it was 56%.

For the compound `O=S(=O)(c1cccc2cnccc12)N1CCCNCC1`, the residual activity was found to be 80% in [1]; 26% in experiment [2]; 67% in experiment [4]; 84% in [5]; 20% in experiment [6]; 100% in experiment [9].

With `O=C(c1ccccc1)c1ccc(N2CCOCC2)cc1O`, the residual activity in [1] was 116%; in [2], 83%; in [7] it was 78% (inactive); in experiment [8], 73%; in [5], 95%; in [9] it was 96%. Further, the residual activity in experiment [10] amounted to 100%.

`O=c1cc(N2CCNCC2)oc2c(-c3ccccc3)cccc12`: the residual activity in [1] was 99%; in experiment [2], 82%; in [3], 102%; in experiment [4], 94%; in [7] it was 93% (inactive); in [8] it was 71%. For the same compound, the residual activity amounted to 96% in experiment [5], 90% in [6] and 102% in experiment [9].

Consider `Nc1ncnc2c1cnn2-c1ccccc1`, for which the residual activity in [1] is 102%; in experiment [2], 76%; in experiment [7] it was 102% (inactive); in [8] it was 98%; in [5] it was 92%.

For the compound `COc1cc2nccc(Oc3ccc(NC(=O)Nc4cc(C)on4)c(Cl)c3)c2cc1OC`, the residual activity in experiment [1] came out at 96%; in [2], 79%; in experiment [3], 100%; in [4] it was 98%.

With `Cn1c2ccccc2c2c3c(c4c5ccccc5n(CCC#N)c4c21)CNC3=O`, the residual activity in [1] was found to be 72%; in experiment [2], 60%; in [5], 5%; in experiment [6], 12%.

As for `O=C1NC(=O)C(c2cn(CCCn3ccnc3)c3ccccc23)=C1Nc1ccccc1`, the residual activity in [1] was 15%; in [2], 2%; in experiment [3], 3%; in [4] it was 2%.

Regarding `Cn1sc(=O)n(Cc2ccccc2)c1=O`, the residual activity is 79% in experiment [1]; 17% in [2]; 89% in [3]; 85% in experiment [4]; 87% (inactive) in experiment [7]; 19% in experiment [8]. In addition, the residual activity in experiment [5] came out at 90%; in [6], 64%; in [9], 99%; in experiment [10] it was 93%.

`CSc1nc(-c2ccc(F)cc2)c(-c2ccnc(NC(C)c3ccccc3)c2)[nH]1` (stereo not given): the residual activity in experiment [1] came out at 87%; in experiment [2], 73%; in experiment [3], 101%; in [4], 72%; in [8], 99%; in experiment [5], 97%. The residual activity in experiment [6] stood at 44%; in experiment [10], 94%.

Regarding `COc1cc2nccc(Oc3ccc(NC(=S)NC(=O)c4ccccc4C)cc3)c2cc1OC`, the residual activity in experiment [1] was 98%; in [2], 71%; in experiment [3] it was 89%; in experiment [4], 97%; in [7], 88% (inactive); in [8] it was 82%. The residual activity worked out at 87% in [5] and 89% in [6].

For `O=C1NC(=O)c2c1c1c3ccccc3[nH]c1n1cncc21`, the residual activity in [1] is 85%; in experiment [2] it was 81%; in experiment [3] it was 71%; in experiment [7], 102% (inactive); in experiment [8] it was 52%; in experiment [5] it was 41%. Further, the residual activity in experiment [6] turned out to be 25%; in experiment [9] it was 90%; in experiment [10] it was 42%.

As usually defined, the residual activity is the signal under treatment as a percentage of the control signal.

Values taken from ChEMBL document CHEMBL2218924, “A broad activity screen in support of a chemogenomic map for kinase signalling research and drug discovery” (Biochem J, 2013).
